Reference: PubChem BioAssay (Tox21)
Inconclusive results are not listed. The source made the active and inactive calls. Unless noted, calls come from the whole dose curve; as a rule, active = well fitted curve in the direction sought with a large enough effect in the repeat runs; inconclusive = weak or mixed curves; inactive = no such curve, though single readings can be large; an effect the other way counts as inactive or inconclusive.

Experiments:
[1] = qHTS assay to identify small molecule HDAC inhibitors - cell viability counter screen (AID 1259365); note: series mostly up to about 92 µM; nearly all actives have a fitted effect of over 50% in size
Method in brief: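 Wild-type HCT-116 cells, 1,500/well, cultured overnight, then compound-treated 2 h at 37 C. Viability measured as ATP luminescence with CellTiter-Glo after 30 min at room temperature.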

[2] = qHTS assay to identify small molecule agonists of the sonic hedgehog signaling (Shh) pathway - cell viability counter screen (AID 1259366); note: nearly all actives have a fitted effect of over 50% in size
Method in brief: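 NIH/3T3-derived Gli1-Luc reporter cells, 2,000 per well, received compound after 4 h and were treated about 23 h at 37C. Viability measured in the same wells by CellTiter-Fluor fluorescence after 1 h.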

[3] = qHTS assay to identify small molecule antagonists of the sonic hedgehog signaling (Shh) pathway - cell viability counter screen (AID 1259367); note: nearly all actives have a fitted effect of over 55% in size
Method in brief: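 Fluorescence read-out (CellTiter-Fluor, 1 hr at 37C) taken after 23 hr compound treatment of 3T3 Gli1-Luc cells stimulated with conditioned medium. Cells were seeded at 2,000 per well and pre-incubated 4 hr.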

[4] = qHTS assay to identify small molecule agonists of the sonic hedgehog signaling (Shh) pathway (AID 1259368; calls by dose curve;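 note: NIH/3T3-derived 3T3Gli1-Luc cells carrying a stable Gli1-driven firefly luciferase reporter; series mostly up to about 92 µM; nearly all actives have a fitted effect of over 15% in size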)
Method in brief: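 Quantitative high-throughput format using a Gli1-driven firefly luciferase reporter line derived from NIH/3T3 cells. After a 24 hr compound treatment at 37 C and 5% CO2, luminescence reported Gli1 response element activity.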

[5] = biological target: Estrogen receptor beta (Homo sapiens) (UniProt Q92731); assay: qHTS assay to identify small molecule agonists of the estrogen receptor beta (ER-beta) signaling pathway (AID 1259377; active = well fitted activation curve with a large enough effect in the signal ratio in the repeat runs, not every such curve was filed as active; the % refers to the signal ratio; note: potency is the fitted concentration of half-maximal effect)
Method in brief: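 ER-beta-UAS-bla HEK293T cells in medium with 2% charcoal-stripped FBS were exposed to compounds for 16 h at 37C. Beta-lactamase reporter activity was read as fluorescence after 2 h with LiveBLAzer B/G FRET substrate at room temperature.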

[6] = biological target: Estrogen receptor beta (Homo sapiens) (UniProt Q92731); assay: qHTS assay to identify small molecule antagonists of the estrogen receptor beta (ER-beta) signaling pathway (AID 1259378; active = well fitted inhibition curve with a large enough effect in the signal ratio in the repeat runs, not every such curve was filed as active; the % refers to the signal ratio)
Method in brief: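 ER-beta-UAS-bla HEK293T cells in 2% charcoal-stripped FBS medium treated with compound plus 1nM final 17-beta-estradiol for 16 hr at 37C. Beta-lactamase reporter read by FRET substrate fluorescence after 2 hours at room temperature.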

[7] = qHTS assay to identify small molecule agonists of the androgen receptor (AR) signaling pathway in the presence of an antagonist - cell viability counter screen (AID 1259379);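 note: MDA-kb2 human breast cancer cells carrying an MMTV luciferase reporter; series mostly up to about 92 µM; nearly all actives have a fitted effect of over 25% in size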
Method in brief: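 Nilutamide-containing (3.0uM final) MDA-kb2 cultures, 3,000 cells/well, were treated with compounds across 15 concentrations. After 16 hr at 37C with no CO2, cell viability was determined by CellTiter-Fluor fluorescence in the luciferase assay wells.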

[8] = qHTS assay to identify small molecule agonists of the estrogen receptor beta (ER-beta) signaling pathway - cell viability counter screen (AID 1259380); note: nearly all actives have a fitted effect of over 30% in size
Method in brief: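 Steps: plate ER-beta-UAS-bla HEK293T cells, rest 6 hr; add compounds in DMSO; incubate 16 hr at 37C, 5% CO2; add FRET substrate 2 hr; add CellTiter-Glo, wait 30 min at room temperature; read luminescence.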

[9] = qHTS assay to identify small molecule antagonists of the estrogen receptor beta (ER-beta) signaling pathway - cell viability counter screen (AID 1259382); note: series mostly up to about 92 µM; nearly all actives have a fitted effect of over 55% in size
Method in brief: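 Viability is scored by CellTiter-Glo luminescence (30 min, room temperature) in ER-beta-UAS-bla HEK293T wells already read for reporter fluorescence. Compound exposure lasts 16 hr at 37C alongside 1nM 17-beta-estradiol in charcoal-stripped serum medium.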

[10] = biological target: Estrogen receptor (Homo sapiens) (UniProt P03372); assay: qHTS assay to identify small molecule agonists of the estrogen receptor alpha (ER-alpha) signaling pathway in the presence of an antagonist (AID 1259383; calls by dose curve; note: top concentration of the series differs between compounds; nearly all actives have a fitted effect of over 15% in size)
Method in brief: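 Readout was ERE-driven luciferase luminescence in VM7Luc4E2 cells, which express full-length ER-alpha endogenously. Compounds were tested at 15 concentrations for 22hr alongside 10.0nM ICI-182,780 (final concentration).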

[11] = qHTS assay to identify small molecule agonists or antagonists of the thyroid stimulating hormone receptor (TSHR) signaling pathway - wild type cell line counter screen (AID 1259384; calls by dose curve)
Method in brief: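 Wild-type Hek293 cells, 800/well, 18 h at 37C, then compound with Ro20-1724 for 30 min RT. cAMP by HTRF (cAMP-d2/anti-cAMP cryptate), 1 h RT, fluorescence read. 15 concentrations, triplicates.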

[12] = biological target: Thyrotropin receptor (Homo sapiens) (UniProt P16473); assay: qHTS assay to identify small molecule antagonists of the thyroid stimulating hormone receptor (TSHR) signaling pathway (AID 1259385; calls by dose curve; note: nearly all actives have a fitted effect of over 20% in size)
Method in brief: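 TSHR-HEK293 cells (800/well) plated 18 h, then compounds with Ro20-1724 and TSH at 1.5 ng/mL final, 30 min at room temperature. cAMP quantified by HTRF (cAMP-d2/anti-cAMP-cryptate, 1 h); 15 concentrations in triplicate.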

[13] = qHTS assay to identify small molecule agonists of the estrogen receptor alpha (ER-alpha) signaling pathway in the presence of an antagonist - cell viability counter screen (AID 1259386);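 note: series mostly up to about 92 µM; cells exposed to compounds for 22 h at 37 °C before the viability read; nearly all actives have a fitted effect of over 30% in size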
Method in brief: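 In this counter screen, compound effects on VM7Luc4E2 viability were tested in the presence of the antagonist ICI-182,780 at 10.0nM final. Compounds were dosed at 15 concentrations, exposure lasted 22hr, and the CellTiter-Fluor signal was read.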

[14] = biological target: Progesterone receptor (Homo sapiens) (UniProt P06401); assay: qHTS assay to identify small molecule agonists of the progesterone receptor (PR) signaling pathway (AID 1346784; calls by dose curve; note: nearly all actives have a fitted effect of over 30% in size)
Method in brief: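 PR-UAS-bla HEK 293T cells (beta-lactamase reporter under UAS) in 2% charcoal-stripped FBS, dosed with 23 nL compound after 6 hr, incubated 16hr at 37C. LiveBLAzer B/G FRET substrate added, fluorescence read after 2 hours.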

[15] = biological target: Progesterone receptor (Homo sapiens) (UniProt P06401); assay: qHTS assay to identify small molecule antagonists of the progesterone receptor (PR) signaling pathway (AID 1346795; active = well fitted inhibition curve with a large enough effect in the signal ratio in the repeat runs, not every such curve was filed as active; the % refers to the signal ratio; note: potency is the fitted concentration of half-maximal effect)
Method in brief: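 PR-UAS-bla HEK293T cells with beta-lactamase reporter under UAS control, in 2% charcoal-stripped FBS, treated with compounds plus 1 nM promegestone (R5020, final) for 16 hr at 37C. Read-out: FRET beta-lactamase substrate fluorescence after 2 hr at room temperature.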

[16] = qHTS assay to identify small molecule agonists of the progesterone receptor (PR) signaling pathway - cell viability counter screen (AID 1346799; calls by dose curve; note: nearly all actives have a fitted effect of over 45% in size)
Method in brief: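 Counter screen in the PR-UAS-bla HEK293T wells (2% charcoal-stripped FBS, 16 h compound exposure at 37 C) after the bla read. CellTiter-Glo added, 30 min at room temperature, luminescence read as cell viability.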

[17] = qHTS assay to identify small molecule antagonists of the TGF-beta/Smad signaling pathway - cell viability counter screen (AID 1346824); note: nearly all actives have a fitted effect of over 50% in size
Method in brief: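 SBE-bla HEK 293T cells, incubated overnight, then compound plus 0.25 ng/mL TGF-beta1 (stock added) for 5 hr at 37 C. Viability was read in the same wells by CellTiter-Glo luminescence after 30 min at room temperature.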

[18] = qHTS assay to identify small molecule antagonists of the progesterone receptor (PR) signaling pathway - cell viability counter screen (AID 1346798); note: series mostly up to about 92 µM; nearly all actives have a fitted effect of over 50% in size
Method in brief: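 PR-UAS-bla HEK293T cells, 3,000/well in 2% charcoal-stripped FBS medium, dosed with compounds plus R5020 agonist and incubated 16 h at 37C. Viability then measured in the same wells by CellTiter-Glo luminescence after 30 min at RT.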

[19] = biological target: Androgen receptor (Homo sapiens) (UniProt P10275); assay: qHTS assay to identify small molecule agonists of the androgen receptor (AR) signaling pathway in the presence of an antagonist (AID 1259381; calls by dose curve; note: nearly all actives have a fitted effect of over 15% in size)
Method in brief: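 Reporter-gene luminescence from MDA-kb2 cells exposed 16hr at 37C (0% CO2) to 15-point compound titrations with 3.0uM final nilutamide as AR antagonist.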

[20] = qHTS assay to identify small molecule antagonists of the sonic hedgehog signaling (Shh) pathway (AID 1259369; calls by dose curve; note: nearly all actives have a fitted effect of over 45% in size)
Method in brief: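 Stable Gli1-Luc reporter NIH/3T3 clone; quantitative HTS in stimulated mode with conditioned medium. Luminescence measured after 24hr compound treatment at 37 C.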
% is set by controls: 0 for no effect and ±100 for the full control effect.

Sequence of Progesterone receptor (Homo sapiens) (P06401 whole entry, looked up): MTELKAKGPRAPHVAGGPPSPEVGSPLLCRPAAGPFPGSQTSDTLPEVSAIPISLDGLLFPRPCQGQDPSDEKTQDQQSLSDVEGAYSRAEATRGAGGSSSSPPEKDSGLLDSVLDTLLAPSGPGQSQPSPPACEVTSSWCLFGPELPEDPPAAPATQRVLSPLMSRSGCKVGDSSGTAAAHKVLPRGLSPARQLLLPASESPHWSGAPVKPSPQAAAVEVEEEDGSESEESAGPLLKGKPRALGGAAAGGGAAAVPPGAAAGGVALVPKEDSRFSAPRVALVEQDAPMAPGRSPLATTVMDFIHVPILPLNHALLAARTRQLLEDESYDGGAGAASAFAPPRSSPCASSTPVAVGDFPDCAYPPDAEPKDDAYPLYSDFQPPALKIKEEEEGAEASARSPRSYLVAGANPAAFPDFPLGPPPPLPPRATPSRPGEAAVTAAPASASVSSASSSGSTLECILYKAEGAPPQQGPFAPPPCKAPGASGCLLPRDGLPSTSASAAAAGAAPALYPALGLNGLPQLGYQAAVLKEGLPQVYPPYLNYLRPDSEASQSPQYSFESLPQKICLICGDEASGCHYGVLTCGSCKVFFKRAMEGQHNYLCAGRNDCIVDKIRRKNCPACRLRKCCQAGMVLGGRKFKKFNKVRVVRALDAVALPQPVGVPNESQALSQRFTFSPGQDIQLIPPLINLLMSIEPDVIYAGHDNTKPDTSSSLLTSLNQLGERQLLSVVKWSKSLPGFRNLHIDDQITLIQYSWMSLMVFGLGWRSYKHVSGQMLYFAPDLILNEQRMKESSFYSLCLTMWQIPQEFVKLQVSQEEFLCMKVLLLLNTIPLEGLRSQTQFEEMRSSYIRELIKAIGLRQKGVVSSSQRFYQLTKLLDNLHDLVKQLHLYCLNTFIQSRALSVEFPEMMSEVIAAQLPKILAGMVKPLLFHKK
Sequence of Thyrotropin receptor (Homo sapiens) (P16473 whole entry, looked up): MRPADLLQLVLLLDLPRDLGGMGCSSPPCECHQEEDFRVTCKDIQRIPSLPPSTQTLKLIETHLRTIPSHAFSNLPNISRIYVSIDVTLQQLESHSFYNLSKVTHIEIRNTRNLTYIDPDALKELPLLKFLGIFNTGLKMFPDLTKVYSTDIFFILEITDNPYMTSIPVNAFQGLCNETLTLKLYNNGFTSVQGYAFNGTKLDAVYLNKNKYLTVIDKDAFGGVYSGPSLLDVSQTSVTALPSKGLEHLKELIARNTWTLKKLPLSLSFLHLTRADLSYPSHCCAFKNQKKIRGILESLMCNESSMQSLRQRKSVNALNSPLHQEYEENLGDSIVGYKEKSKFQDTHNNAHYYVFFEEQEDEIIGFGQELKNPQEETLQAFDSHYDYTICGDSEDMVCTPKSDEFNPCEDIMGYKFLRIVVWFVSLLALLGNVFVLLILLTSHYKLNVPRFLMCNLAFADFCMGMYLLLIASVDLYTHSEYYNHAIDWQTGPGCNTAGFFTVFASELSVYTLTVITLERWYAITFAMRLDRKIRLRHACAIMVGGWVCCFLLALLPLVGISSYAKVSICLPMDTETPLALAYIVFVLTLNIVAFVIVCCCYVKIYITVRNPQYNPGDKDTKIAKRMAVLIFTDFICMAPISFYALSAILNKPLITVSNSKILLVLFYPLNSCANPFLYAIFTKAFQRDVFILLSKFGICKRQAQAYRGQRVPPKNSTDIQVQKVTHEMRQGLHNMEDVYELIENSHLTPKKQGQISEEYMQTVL
Sequence of Androgen receptor (Homo sapiens) (P10275 whole entry, looked up): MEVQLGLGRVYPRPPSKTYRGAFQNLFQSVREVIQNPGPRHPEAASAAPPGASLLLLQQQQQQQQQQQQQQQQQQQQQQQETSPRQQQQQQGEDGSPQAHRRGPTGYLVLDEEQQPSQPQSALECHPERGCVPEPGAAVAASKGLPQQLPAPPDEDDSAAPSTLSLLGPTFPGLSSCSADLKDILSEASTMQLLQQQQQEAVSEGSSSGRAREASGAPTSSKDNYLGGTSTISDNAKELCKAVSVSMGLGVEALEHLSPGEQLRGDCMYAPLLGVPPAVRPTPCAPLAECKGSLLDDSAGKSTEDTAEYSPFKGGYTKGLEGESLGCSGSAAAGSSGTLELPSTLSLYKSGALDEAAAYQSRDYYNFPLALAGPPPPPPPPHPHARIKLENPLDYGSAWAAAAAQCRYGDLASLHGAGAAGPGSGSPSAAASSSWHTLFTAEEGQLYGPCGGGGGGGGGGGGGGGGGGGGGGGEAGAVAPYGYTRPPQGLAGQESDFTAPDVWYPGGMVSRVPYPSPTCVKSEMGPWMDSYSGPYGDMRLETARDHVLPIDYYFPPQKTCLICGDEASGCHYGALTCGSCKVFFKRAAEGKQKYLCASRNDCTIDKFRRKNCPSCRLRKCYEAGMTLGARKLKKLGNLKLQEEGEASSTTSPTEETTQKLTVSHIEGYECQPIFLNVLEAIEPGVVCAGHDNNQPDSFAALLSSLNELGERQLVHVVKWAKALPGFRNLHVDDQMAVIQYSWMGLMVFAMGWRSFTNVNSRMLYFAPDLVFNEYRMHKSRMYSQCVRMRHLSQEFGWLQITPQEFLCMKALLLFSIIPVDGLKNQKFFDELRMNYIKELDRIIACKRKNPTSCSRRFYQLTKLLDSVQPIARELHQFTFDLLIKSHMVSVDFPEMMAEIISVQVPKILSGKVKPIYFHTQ
Sequence of Estrogen receptor beta (Homo sapiens) (Q92731 whole entry, looked up): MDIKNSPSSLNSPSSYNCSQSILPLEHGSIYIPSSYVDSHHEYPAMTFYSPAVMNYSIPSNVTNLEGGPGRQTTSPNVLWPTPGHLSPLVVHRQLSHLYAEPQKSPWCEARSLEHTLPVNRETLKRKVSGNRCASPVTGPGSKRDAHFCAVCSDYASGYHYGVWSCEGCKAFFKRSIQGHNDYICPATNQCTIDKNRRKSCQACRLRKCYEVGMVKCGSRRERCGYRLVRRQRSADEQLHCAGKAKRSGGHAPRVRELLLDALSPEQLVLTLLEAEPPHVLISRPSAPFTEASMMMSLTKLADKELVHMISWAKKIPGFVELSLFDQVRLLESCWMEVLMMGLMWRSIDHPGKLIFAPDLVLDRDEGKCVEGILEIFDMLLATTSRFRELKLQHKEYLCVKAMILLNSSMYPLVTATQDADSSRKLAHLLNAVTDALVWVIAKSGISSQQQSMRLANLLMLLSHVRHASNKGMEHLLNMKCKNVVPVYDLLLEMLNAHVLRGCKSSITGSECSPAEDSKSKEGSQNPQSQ
Sequence of Estrogen receptor (Homo sapiens) (P03372 whole entry, looked up): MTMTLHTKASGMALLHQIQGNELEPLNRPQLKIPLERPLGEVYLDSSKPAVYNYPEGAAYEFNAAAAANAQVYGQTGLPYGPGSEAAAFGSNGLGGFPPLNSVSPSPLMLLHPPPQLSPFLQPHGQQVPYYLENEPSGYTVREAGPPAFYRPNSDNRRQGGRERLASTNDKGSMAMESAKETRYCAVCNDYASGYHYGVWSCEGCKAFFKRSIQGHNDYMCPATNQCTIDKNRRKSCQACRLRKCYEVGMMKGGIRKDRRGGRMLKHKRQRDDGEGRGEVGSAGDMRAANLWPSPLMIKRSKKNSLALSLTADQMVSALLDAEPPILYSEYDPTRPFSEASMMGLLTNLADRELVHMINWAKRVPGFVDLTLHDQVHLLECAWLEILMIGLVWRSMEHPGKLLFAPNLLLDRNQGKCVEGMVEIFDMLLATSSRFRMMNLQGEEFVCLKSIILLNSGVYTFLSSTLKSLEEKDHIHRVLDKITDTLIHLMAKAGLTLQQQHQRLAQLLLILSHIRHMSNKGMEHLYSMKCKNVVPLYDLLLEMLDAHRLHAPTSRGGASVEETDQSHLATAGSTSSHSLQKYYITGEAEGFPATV

CC1(C)O[C@H]2CC(=O)OC[C@]23[C@H]2CC[C@@]4(C)[C@H](c5ccoc5)OC(=O)[C@H]5O[C@]54[C@]2(C)C(=O)C[C@@H]13
inactive: outcome [1] | outcome [2] | outcome [3] | outcome [4] | Potency [5] | Potency [6] | outcome [7] | outcome [8] | outcome [9] | Potency [10] | outcome [11] | outcome [12] | outcome [13] | Potency [14] | Potency [15] | outcome [16] | outcome [17]

CC(O)COC(C)(C)C (configuration not stated)
inactive: outcome [1] | outcome [2] | outcome [3] | outcome [4] | outcome [7] | outcome [8] | outcome [9] | outcome [11] | outcome [12] | outcome [13] | Potency [14] | Potency [15] | outcome [18] | outcome [16] | outcome [17]

CC12CCC(C1)C(C)(C)C2O (configuration not stated)
inactive: outcome [1] | outcome [2] | outcome [3] | outcome [4] | Potency [5] | Potency [6] | outcome [7] | outcome [8] | outcome [9] | outcome [12] | outcome [13] | Potency [14] | Potency [15] | outcome [18] | outcome [16] | outcome [17]

O=[N+]([O-])c1c(Cl)cc(Cl)cc1Cl
inactive: outcome [1] | outcome [2] | outcome [3] | outcome [4] | Potency [5] | Potency [6] | outcome [7] | outcome [8] | outcome [9] | outcome [11] | outcome [13] | Potency [14] | Potency [15] | outcome [18] | outcome [16] | outcome [17]

CCCCCCCCCCCCCCCCCCOCCO
inactive: activity change, negative = cytotoxicity [1] 0.0538% [at 19 µM] | viability change, negative = cytotoxic [2] 1.32% [at 19 µM] | viability change, negative = cytotoxic [3] -0.0007% [at 19 µM] | activity change [4] -0.0679% [at 18.9 µM] | activation [5] -0.0155% [at 19 µM] | activity, negative = inhibition [6] 4.09% [at 19 µM] | activity change, negative = cytotoxicity [7] -11.2% [at 19 µM] | activity change, negative = cytotoxicity [8] -1.63% [at 19 µM] | activity change, negative = cytotoxicity [9] 4.32% [at 19 µM] | activation [10] -1.02% [at 19 µM] | cAMP activity change [11] -0.284% [at 18.9 µM] | activity change, negative = inhibition [12] -0.175% [at 19 µM] | activity change, negative = cytotoxicity [13] 0.983% [at 19 µM] | activation [14] 3.24% [at 19 µM] | activity change, negative = inhibition [15] -1.49% [at 18.9 µM] | viability change, negative = cytotoxic [17] -1.95% [at 15.8 µM]

O=C1NC(c2ccccc2)(c2ccccc2)C(=O)N1COP(=O)(O)O
inactive: outcome [1] | outcome [2] | outcome [3] | outcome [4] | outcome [7] | outcome [8] | outcome [19] | outcome [9] | outcome [11] | outcome [12] | outcome [13] | Potency [14] | Potency [15] | outcome [18] | outcome [16] | outcome [17]

CCC(=O)Oc1ccc2c(c1)CC[C@@H]1[C@@H]2CC[C@@]2(C)[C@H]1C[C@@H](OC(=O)CC)[C@@H]2OC(=O)CC
inactive: outcome [1] | outcome [2] | outcome [3] | outcome [4] | outcome [7] | outcome [8] | outcome [19] | outcome [9] | outcome [12] | outcome [13] | Potency [14] | outcome [18] | outcome [16] | outcome [17]
active: Potency [5] 0.0211 µM | Potency [15] 1.88 µM

O=C(O)CSCC(=O)NC1CCSC1=O (configuration not stated)
inactive: outcome [1] | outcome [3] | outcome [4] | Potency [20] | Potency [5] | Potency [6] | outcome [7] | outcome [8] | outcome [19] | outcome [9] | outcome [11] | outcome [12] | Potency [14] | Potency [15] | outcome [17]
